Bioassay records as filed in PubChem BioAssay.
The list is not random: actives were taken first. Their share in the collection is about 2.3%.
V-ATPase pHluor: alters yeast V-ATPase proton transport; S. cerevisiae, pHLuorin cytosolic pH fluorescence; response, % at 10 µM; actives 0.37% (n = 350,000); AID 504577; in the data active = response mostly above about 7.3%, no sharp cut-off; inactive = mostly below about 5.4%; note: actives read high
ADAM17 inh: ADAM17 inhibition, QFRET primary screen | recombinant ADAM17, EDANS/DABCYL FRET peptide cleavage | inhibition, % at 6.95 µM | actives 0.83% (n = 370,000);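 active = inhibition above the mean of compounds lying between control limits plus 3 SD, set per campaign, cut at about 8.5% in these data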;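 note: 0% = DMSO-only wells as the low control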
ADAM10 inh: ADAM10 inhibition, QFRET primary screen | AID 720582 | inhibition, % at 7 µM | recombinant ADAM10, EDANS/DABCYL FRET peptide cleavage, 3 h | actives 0.62% (n = 370,000);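 active = inhibition above a per-campaign cutoff equal to the mean of compounds falling between control-based bounds plus 3 SD, cut at about 20% in these data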;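 note: 0% = DMSO wells while the 100% control is not disclosed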
Target sequence (O14672 214-748 limits assumed): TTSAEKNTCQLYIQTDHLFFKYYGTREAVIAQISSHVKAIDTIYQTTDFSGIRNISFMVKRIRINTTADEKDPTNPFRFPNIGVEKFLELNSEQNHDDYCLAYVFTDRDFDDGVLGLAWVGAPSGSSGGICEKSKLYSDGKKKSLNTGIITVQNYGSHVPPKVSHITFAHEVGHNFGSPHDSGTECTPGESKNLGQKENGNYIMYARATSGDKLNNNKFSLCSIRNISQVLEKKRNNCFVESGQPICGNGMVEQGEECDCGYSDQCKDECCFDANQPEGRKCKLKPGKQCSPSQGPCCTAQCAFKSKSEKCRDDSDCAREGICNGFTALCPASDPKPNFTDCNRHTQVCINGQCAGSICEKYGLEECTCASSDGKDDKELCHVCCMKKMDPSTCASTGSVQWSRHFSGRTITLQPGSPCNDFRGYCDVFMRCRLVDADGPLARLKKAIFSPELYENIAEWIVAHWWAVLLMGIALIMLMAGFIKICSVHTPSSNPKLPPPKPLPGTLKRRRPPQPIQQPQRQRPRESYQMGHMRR
KLK7 zymogen act: activators of human kallikrein-7 zymogen; actives 0.9% (n = 370,000); P49862; purified proKLK7, EDANS-DABCYL substrate fluorescence; 100% is mature enzyme control, 0% vehicle; AID 652039; activation, % at 7 µM;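 active = activation above the mean of all tested compounds plus 3 SD, computed per campaign excluding outliers beyond control limits, cut at about 13% in these data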
ADAM10 counter: counter-screen for ADAM17 exosite inhibitors: inhibitors of human ADAM10 | shares compounds with ADAM17 inh | AID 743256 | actives 47% (n = 2,900) | recombinant ADAM10, EDANS/DABCYL FRET peptide cleavage, 3 h | inhibition, % at 6.95 µM;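 active = mean inhibition over the triplicate runs exceeds the activity threshold set in the earlier primary screen, cut at about 20% in these data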;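 note: 0% = DMSO wells and 100% = marimastat wells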
ADAM17 confirm: confirmation of inhibitors of human ADAM17. shares compounds with ADAM17 inh. inhibition, % at 6.95 µM. recombinant ADAM17, EDANS/DABCYL QFRET peptide cleavage. actives 65% (n = 2,900);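 active = mean inhibition across replicates above the hit cutoff set in the primary screen, cut at about 8.5% in these data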;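 note: 0% = DMSO wells and 100% = marimastat wells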
An asterisk follows results filed as active; / = not tested or not shown.

SMILES	V-ATPase pHluor	ADAM17 inh	ADAM10 inh	KLK7 zymogen act	ADAM10 counter	ADAM17 confirm
CCc1nc(SCc2ccc(Br)cc2)n[nH]1	0	-1	-1	0	/	/
COC(=O)C1CCN(CCCOc2ccc(CN3CCN(c4ccc([N+](=O)[O-])cc4)CC3)cc2)CC1	1	0	7	0	/	/
COC(=O)C1=C(C)N(C)C(=NCc2ccc(OC)cc2)NC1c1cccc(F)c1 (stereo not given)	/	1	0	0	/	/
O=C1N[C@@H](c2ccccc2)COC(=O)[C@@H](Cc2ccc(F)cc2)CC/C=C/C[C@@H]1CC(=O)N(CCO)Cc1ccccc1	1	10*	27*	1	31*	15*
COc1cc(COC(=O)Oc2ccc(CNC(C)=O)cc2OC)c([N+](=O)[O-])cc1OC	6	10.0*	15	0	3	3
O=CN1CCN(C(=O)C2CCN(c3ncnc4c3sc3cccc(F)c34)CC2)CC1	/	-9	-34	1	/	/
O=c1cc(COn2nnc3ccc(C(F)(F)F)cc32)nc2sccn12	-1	11*	16	-1	7	8.9*
CCCCNS(=O)(=O)c1ccc(NC(=O)C(Sc2ccccc2)c2ccccc2)cc1 (stereo not given)	0	17*	38*	1	46*	27*
O=c1[nH][nH]c(-c2ccccc2)c1C=Nc1ccccc1	0	1	-5	0	/	/
COC(=O)C1CCN(c2ccc([N+](=O)[O-])cc2)CC1	-1	10*	4	-1	5	8
Cn1cccc1/C=C1\SC(=S)N(NC(=O)c2ccc(F)cc2)C1=O	0	13*	15	0	8	4
CC(C)(C)S(=O)(=O)N1C[C@@H]2CC(=O)C(CCO)=C2[C@H]1CCO	/	-7	-2	1	/	/
O=C(Nc1cccc(F)c1)N(Cc1ccc(Cl)cc1)CC(O)C(F)(F)F (stereo not given)	1	9.9*	9	-1	36*	20*
COc1ccc(C2=NN(C(=O)CSc3nnc(-c4ccccc4F)o3)C(c3ccco3)C2)cc1 (stereo not given)	4	11*	5	0	9	6
COC(=O)[C@]12C[C@H](CC(=O)N3CCN(C(=O)C4CC4)CC3)C(=O)N(Cc3cccc4ccccc34)C1=C[C@H](COCc1ccccc1)O[C@@H]2C	/	10.0*	8	0	24*	20*
O=S(=O)(c1ccc(C(F)(F)F)cc1)N1CCCc2nc(-c3ccc(Br)cc3)ccc21	/	-1	-12	1	/	/
COc1ccc(-c2nc3c(C)cc(Br)cn3c2Cc2ccccc2C(F)(F)F)cc1OC	/	-2	-2	0	/	/
O=C(Cc1ccccc1)NCCSCc1ccc(Cl)cc1	-1	1	-5	1	/	/
CC(=O)CC[C@H]1CC[C@]2(CCCN(C(=O)C3CCCCC3)C2)O1	/	2	5	0	/	/
C[C@H](CO)N1C[C@H](C)[C@@H](CN(C)S(=O)(=O)c2cccs2)Oc2ccc(NC(=O)Nc3ccccc3)cc2C1=O	1	4	13	1	/	/
COC(=O)[C@H](Cc1ccccc1)N1CC(N2CCCC2)CS1(=O)=O (stereo not given in full)	/	-2	-7	0	/	/
CN1C(=O)c2cc(NC(=O)C3CCOCC3)ccc2OC[C@@H]2O[C@@H](CC(=O)NCc3ccccc3F)CC[C@@H]21	/	-2	1	0	/	/
COC(=O)Cc1nnn2c1[C@@H](C)[C@@H](c1ccccc1Br)OC[C@@H]2c1ccccc1	/	-2	-1	1	/	/
Cc1cccc(C(=O)Nc2cccc(OC(=O)c3cccc(C)c3)c2)c1	-1	10*	11	3	30*	17*
COc1cc(-c2nc(-c3ccc4c(c3)-c3ccccc3S4(=O)=O)c(-c3ccccc3)[nH]2)cc(OC)c1O	-5	8.8*	-10	-1	16	14*
O=C1OC(c2ccccc2)(c2ccc3cc(O)ccc3c2)c2ccccc21 (stereo not given)	1	10*	19	1	25*	13*
CCN(CC)c1ccc(NC(=O)/C=C/c2cc(Br)ccc2OC)cc1	-1	10*	12	0	27*	20*
O=c1c2cc(N3CCOCC3)ccc2[nH]c(=S)n1Cc1cccc(Cl)c1	0	-8	-31	-1	/	/
O=C(CCc1ccccc1)N[C@H]1[C@H](OCc2ccccc2)CCC[C@@]12C(=O)N(Cc1ccccc1)c1ccc(-c3ccccn3)cc12	/	1	0	0	/	/
